TEAD-YAP inh: TEAD-YAP interaction inhibition, primary screen, TEAD-YAP interaction inhibitor project, luminescence, HEK-TIYL cells; TEAD-Gal4/YAP UAS-luciferase luminescence; inhibition, % at 9.12 µM; actives 1.4% (n = 640,000); in the data active = inhibition above about 32%;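 note: 0% = median of test compound wells and 100% = reference inhibitor wells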
GPR151 activ: activators of human GPR151, primary screen, cell-based, PathHunter beta-arrestin, luminescence; G-protein coupled receptor 151 (Homo sapiens), Q8TDV0; PathHunter beta-arrestin GPR151 cells; activation, % at 11.2 µM; actives 1% (n = 650,000); AID 1508602, 2020; in the data active = activation above about 4.9%;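 note: 0% = median of compound wells and 100% = cells with positive control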
MITF inh: MITF inhibitors, primary screen, biochemical, AlphaScreen, human; AID 1259374, 2018; actives 0.91% (n = 650,000); inhibition, % at 2.6 µM; AlphaScreen MITF homodimerization, bead proximity signal; Microphthalmia-associated transcription factor (Homo sapiens), O75030; in the data active = inhibition above about 50%;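 note: 0% = vehicle wells with protein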
FBW7 activator: FBW7 E3 ligase activators, primary screen, biochemical, AlphaScreen, human; F-box/WD repeat-containing protein 7 (Homo sapiens), Q969H0; AlphaScreen FBW7–phospho-cyclin E peptide binding, activator screen; normalized activity (activation), % at 26.1 µM; actives 0.13% (n = 650,000); in the data active = normalized activity above about 1.9%;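 note: purified mutant Fbw7 with reduced substrate affinity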
Target sequence (Q969H0 whole entry, looked up): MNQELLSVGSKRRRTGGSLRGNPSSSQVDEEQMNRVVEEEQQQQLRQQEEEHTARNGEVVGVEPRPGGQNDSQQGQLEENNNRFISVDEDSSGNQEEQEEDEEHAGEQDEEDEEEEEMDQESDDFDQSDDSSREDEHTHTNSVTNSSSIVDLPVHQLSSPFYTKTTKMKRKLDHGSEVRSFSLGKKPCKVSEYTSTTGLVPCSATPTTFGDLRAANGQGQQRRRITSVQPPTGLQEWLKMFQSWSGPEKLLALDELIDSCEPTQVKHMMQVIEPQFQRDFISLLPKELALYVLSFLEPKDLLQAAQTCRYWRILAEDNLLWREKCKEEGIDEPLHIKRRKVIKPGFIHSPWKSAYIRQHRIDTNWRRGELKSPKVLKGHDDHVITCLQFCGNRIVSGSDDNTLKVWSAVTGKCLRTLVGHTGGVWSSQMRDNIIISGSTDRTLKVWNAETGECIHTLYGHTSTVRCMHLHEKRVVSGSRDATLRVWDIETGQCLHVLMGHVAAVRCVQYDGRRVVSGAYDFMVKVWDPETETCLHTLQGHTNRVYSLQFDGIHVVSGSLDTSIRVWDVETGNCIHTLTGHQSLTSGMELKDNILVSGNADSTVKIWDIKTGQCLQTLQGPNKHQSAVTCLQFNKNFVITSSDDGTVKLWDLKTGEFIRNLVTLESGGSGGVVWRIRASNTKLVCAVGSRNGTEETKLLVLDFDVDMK
MITF inh conf: MITF inhibitors, retest of hits, confirmation, biochemical, AlphaScreen, triplicate; inhibition, % at 2.6 µM; AID 1259372, 2018; actives 16% (n = 4,700); AlphaScreen MITF homodimerization, biotin/His-MITF beads; shares compounds with MITF inh;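 active = inhibition above a cutoff derived from the DMSO control wells, cut at about 28% in these data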;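 note: 0% = MITF dimer wells with DMSO only; inhibitors lower the bead chemiluminescence by keeping MITF from dimerizing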
AlphaScreen DR: AlphaScreen optical interference compounds, dose response, counter-screen, biochemical, HTS; actives 6% (n = 480); AID 1259373, 2018; IC50, µM; shares compounds with MITF inh; AlphaScreen optical interference counterscreen, cell-free; call rule not given here
AlphaScreen intf2: AlphaScreen optical interference compounds, counter-screen for MITF inhibitor project, biochemical, triplicate; shares compounds with MITF inh; LysRS AlphaScreen counterscreen, signal interference; inhibition, % at 2.6 µM; actives 7.6% (n = 4,700);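 active = inhibition above a cutoff derived from the DMSO control wells, cut at about 30% in these data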
An asterisk follows results filed as active; . = no result shown. Sampled rows, rich in hits. Any-hit rate of the full collection: about 3.5%.

SMILES | TEAD-YAP inh | GPR151 activ | MITF inh | FBW7 activator | MITF inh conf | AlphaScreen intf2 | others
Cc1cc(C)c(OCC(O)CN2CCN(Cc3ccc4c(c3)OCO4)CC2)c(C)c1 (stereo not given) | -1 | -1 | 52* | 0 | -5 | -7
CCS(=O)(=O)c1ncc(Cl)c(C(=O)Nc2ccc(Cl)c(C(F)(F)F)c2)n1 | -1 | 1 | 7 | 0 | . | .
CCCS(=O)(=O)N1CCN(Cc2nc3ccccc3[nH]2)CC1 | -7 | -1 | 67* | 0 | 7 | 20
Cc1ncn(-c2ccc(Nc3nccc(-c4cc(C#N)cc(NC(C)C)c4)n3)cc2)n1 | 10 | 1 | 13 | 0 | . | .
Cc1cc(NC(=O)C(C)NC2CCCC2)no1 (stereo not given) | -3 | 0 | 52* | 0 | -2 | 7
CCC(C)OC(=O)C1=C(C)NC2=C(C(=O)CC(c3ccccc3)C2)C1c1cc(OC)c(OC)cc1Br (stereo not given) | 0 | 0 | 63* | 0 | 14 | 17
COc1cccc(CN2CCN(Cc3ccc(OC)c(Br)c3)CC2)c1 | 2 | 0 | 66* | 0 | 13 | 9
COc1ccc(C)cc1NC(=O)Cc1c(C(=O)O)n(C)c2ccccc12 | 5 | 1 | 18 | 0 | . | .
COC(=O)C1=C(C)N(Cc2ccccc2)C(=O)/C1=C\c1cccc([N+](=O)[O-])c1 | 1 | 1 | 16 | 0 | . | .
COc1cccc(CN2CCN(Cc3cccc4ccccc34)CC2)c1OC | -2 | -1 | 82* | 0 | 18 | 22
O=C(Cn1c(-c2ccccn2)nc2ccccc21)N1CCCCC1 | 2 | -3 | 1 | 1 | . | .
C=CCN(CC=C)CCCOc1ccc(C)cc1OC | -2 | -2 | 55* | 1 | 11 | 7
CCOc1ccccc1C(=O)Nc1ccc2c(c1)C(=O)Nc1ccccc1O2 | -2 | 4 | 53* | 0 | -7 | -10
CC#CC(=O)N1CCC(Cc2ccc(OC)cc2)(C(=O)OCC)CC1 | -31 | 2 | 95* | 0 | 2 | -6
CCCc1[nH]n(-c2ccc(F)cc2)c(=O)c1C=NCc1ccc(S(N)(=O)=O)cc1 | 1 | 1 | 5 | 0 | . | .
COc1ccc(CN2CCN(C3CCCC3)CC2)c(OC)c1OC | -3 | 1 | 52* | 0 | 1 | 9
CN(C)CC(C)(C)CNC(=S)NCc1ccc2c(c1)OCO2 | 9 | 1 | 54* | 0 | 0 | -2
CCOC(=O)c1c(NC(=O)CC)sc2c1CC(C)(C)OC2 | -4 | -1 | -2 | 0 | . | .
COc1ccc(CC2(CCC(=O)N3CCCCC3)CCC(=O)N2)cc1 (stereo not given) | -1 | -1 | -14 | 0 | . | .
COc1ccc(NC(=O)c2cn(C)c(=O)c3ccccc23)cc1 | 0 | 0 | -7 | 0 | . | .
CC1CCC(N2CCN(Cc3ccccc3[N+](=O)[O-])CC2)CC1 (stereo not given) | -3 | 1 | 69* | 0 | 1 | 4
Cc1ccc(NC(=O)CCCCCN2C(=O)c3ccccc3C2=O)cc1 | 11 | 1 | 5 | 1 | . | .
CC(=O)NNC(=O)CSc1nnnn1C1CCCCC1 | -5 | -1 | 76* | 0 | 7 | 15
c1ccc(-n2cnc3c(Nc4ccc(N5CCOCC5)cc4)nc(Nc4ccc5ncccc5c4)nc32)cc1 | 4 | 1 | -1 | 0 | . | .
O=[N+]([O-])c1ccc(N2CCN(Cc3cc(Br)cs3)CC2)cc1 | 6 | 1 | 56* | 0 | 4 | 6
SMILES | TEAD-YAP inh | GPR151 activ | MITF inh | FBW7 activator | MITF inh conf | AlphaScreen intf2 | others
Nc1nc(-c2cccnc2)nn1C(=O)c1ccc([N+](=O)[O-])cc1 | 6 | -2 | 55* | 0 | 12 | 17
CCOC(=O)N1CCN(Cc2cccc(OC)c2OC)CC1 | 13 | 0 | -10 | 0 | . | .
Cc1cccc(NC(=O)CNCc2cccnc2)c1C | -4 | 0 | 83* | 0 | 5 | 11
Cc1c(NC(=O)c2cc(-c3cccc(Br)c3)nc3ccccc23)c(=O)n(-c2ccccc2)n1C | 10 | 0 | 1 | 1 | . | .
O=C(NC(=O)N1CCCCC1)c1ccc(Cl)cc1 | 9 | -1 | 1 | 0 | . | .
CCOC(=O)c1c(NC(=S)N2CCN(S(C)(=O)=O)CC2)sc2c1CCCC2 | 5 | 1 | 69* | 0 | 11 | 7
O=C(c1n[nH]c(=O)c2ccccc12)N1CCC[C@@H]2CN(Cc3ccc(F)cc3)CC[C@H]21 | -4 | -1 | 10 | 0 | . | .
CCC(C)NC(=O)c1c(O)c2cccc3c2n(c1=O)CCC3 (stereo not given) | 1 | 3 | -1 | 0 | . | .
C#CCNCC(O)COc1ccc(OCC)cc1 (stereo not given) | -21 | -1 | 66* | 0 | 3 | 7
O=C(Nc1ccc(N2CCOCC2)cc1)c1ccnc(Nc2ncccn2)c1 | -7 | 4 | 59* | 0 | 84* | -11 | AlphaScreen DR=>7.1
OC(COC1CCCc2ccccc21)CN1CCN(Cc2ccc3c(c2)OCO3)CC1 (stereo not given) | -5 | 1 | 80* | 0 | 12 | 10
CCOc1cc(CN2CCN(Cc3cc(OC)c(OC)cc3OC)CC2)ccc1OC | 5 | 0 | 7 | 0 | . | .
O=C1N[C@H](CO)C(=O)N2CCN(C(=O)NCc3ccccc3)C[C@H]12 | 2 | -1 | 81* | 0 | 75* | -12 | AlphaScreen DR=>6.5
COCCCN(C(C)c1ccccn1)S(=O)(=O)c1cc2c(cc1C)NC(=O)CO2 (stereo not given) | -2 | -1 | 2 | 0 | . | .
COc1cc(N)c2nccc(C)c2c1OC | -4 | -1 | 97* | 0 | 119* | 59*
C=CCc1cc(Cl)ccc1OCCCCn1ccnc1 | 1 | -1 | 68* | 0 | 5 | 13
CC1=NC(=S)C2C(=O)O/C(=C/c3ccc(-c4cccc([N+](=O)[O-])c4)o3)C2=C1 (stereo not given) | -5 | -1 | 53* | 0 | 34* | 24
O=C(O)c1ccc(NC2=C/C(=N/S(=O)(=O)c3cccs3)c3ccccc3C2=O)cc1 | -11 | -2 | 7 | 0 | . | .
Cc1c(C(=O)C(=O)N2C(C)CCCC2C)c2ccccc2n1C (stereo not given) | 0 | 0 | 2 | 0 | . | .
Cc1ccc(-c2csc3nc[nH]c(=O)c23)cc1 | -2 | -2 | -13 | 0 | . | .
COc1ccc2c(=O)c(-c3ccc4c(c3)OCCCO4)coc2c1 | -23 | -1 | 18 | 0 | . | .
CCc1ccc(CN2CCN(C(=O)CC(C)C)CC2)cc1 | 5 | 0 | 58* | 0 | 1 | 9
N#Cc1ccccc1S(=O)(=O)N1CCN(CC(O)COc2ccccc2F)CC1 (stereo not given) | 4 | -1 | 51* | 0 | 7 | 7
CC(=O)Nc1ccc(S(=O)(=O)Nc2cccnc2)cc1 | -9 | 1 | 2 | 0 | . | .
